Data from the antibiotic and cytotoxicity screens of Wong et al. (2023).
The whole screen tested about 39,000 compounds, of which about 1,500 (3.8%) were called active. For the sample, actives were picked, then their nearest neighbours and some compounds at random.

The molecules below were run on HSkMC (human skeletal muscle cells) (assay: cytotoxicity call (relative viability < 0.9)). Settings: 10 µM.
`O=C(C[C@@H]1CC=CC[C@@H](Cc2ccc(F)cc2)C(=O)OC[C@H](Cc2c[nH]c3ccccc23)NC1=O)NCCO` was tested, and the cytotoxicity call was “inactive”.
For `C[C@H]1CN([C@@H](C)CO)C(=O)Cc2cc(NC(=O)Nc3ccc4c(c3)OCO4)ccc2O[C@@H]1CN(C)Cc1ccc(Cl)c(Cl)c1`, the cytotoxicity call was “inactive”.
In the case of `COc1cccc2c1C(=O)c1c(O)c3c(c(O)c1C2=O)CC(O)(C(C)=O)CC3OC1CC(N)C(O)C(C)O1.Cl` (stereo not drawn), the cytotoxicity call is reported as “inactive”.
`C[C@@H]1CN([C@H](C)CO)S(=O)(=O)c2ccc(C#Cc3ccncc3)cc2O[C@@H]1CN(C)C(=O)C1CCOCC1` was tested, and the cytotoxicity call was “inactive”.
`COc1nc(=NC(=O)NS(=O)(=O)Nc2cccc3cccnc23)nc(OC)[nH]1` was tested, and the cytotoxicity call was “active”.
For `COc1ccc2c3c([nH]c2c1)[C@H](CO)N(C[C@]13CCN(CC1)CC1CCCCC1)C(=O)Nc1c(noc1C)C`, the cytotoxicity call was “inactive”.
In the case of `C[C@H](O)C#Cc1ccc2c(c1)O[C@@H](CN(C)C(=O)Nc1ccccc1)[C@@H](C)CN([C@H](C)CO)S2(=O)=O`, the cytotoxicity call is reported as “inactive”.
For `Cc1noc(C)c1NC(=O)Nc1ccc2c(c1)C(=O)N([C@H](C)CO)C[C@@H](C)[C@@H](CN(C)Cc1ccccc1)OCCCC[C@@H](C)O2`, the cytotoxicity call was “inactive”.
In the case of `CC(=O)N[C@@H](Cc1ccccc1)C(=O)O`, the cytotoxicity call is reported as “inactive”.
With `CN(C)S(=O)(=O)Nc1cccc(N)c1` the cytotoxicity call was “inactive”.
With `C[C@H]1CCCCO[C@@H](CN(C)C(=O)Nc2ccc(C(F)(F)F)cc2)[C@@H](C)CN([C@@H](C)CO)C(=O)c2cc(NS(=O)(=O)c3ccc(Cl)cc3)ccc2O1` the cytotoxicity call was “inactive”.
In the case of `Cc1noc(C)c1NC(=O)N(C)C[C@H]1Oc2ccc(NS(=O)(=O)c3cn(C)cn3)cc2CC(=O)N([C@H](C)CO)C[C@H]1C`, the cytotoxicity call is reported as “inactive”.
For `C[C@@H]1CN([C@H](C)CO)C(=O)c2cc(NC(=O)Nc3cccc4ccccc34)ccc2O[C@@H](C)CCCCO[C@H]1CN(C)Cc1ccccc1`, the cytotoxicity call was “inactive”.
For `C[C@@H]1CN([C@H](C)CO)C(=O)Cc2cc(NS(=O)(=O)c3ccc(Cl)cc3)ccc2O[C@@H]1CN(C)C(=O)Nc1cccc2ccccc12`, the cytotoxicity call was “inactive”.
`C[C@H]1CN([C@@H](C)CO)C(=O)Cc2cc(NC(=O)C3CC3)ccc2O[C@H]1CN(C)S(=O)(=O)c1cn(C)cn1` was tested, and the cytotoxicity call was “inactive”.
In the case of `Cc1ncc[nH]1`, the cytotoxicity call is reported as “inactive”.
With `C[C@@H]1CN([C@H](C)CO)C(=O)c2cc(NS(=O)(=O)c3ccc(Cl)cc3)ccc2O[C@@H]1CN(C)Cc1ccc(Cl)c(Cl)c1` the cytotoxicity call was “active”.
For `Clc1ccccc1C(c1ccccc1)(c1ccccc1)n1ccnc1`, the cytotoxicity call was “active”.
With `C[C@H](CO)N1C[C@H](C)[C@@H](CN(C)C(=O)Cc2ccccn2)Oc2cc(-c3cccc(C(=O)N(C)C)c3)ccc2S1(=O)=O` the cytotoxicity call was “inactive”.
With `C=CCC[C@H](Cc1ccc(F)cc1)C(=O)O[C@@H](CNC(=O)[C@@H](CC=C)CC(=O)N[C@@H](CO)Cc1ccccc1)c1ccccc1` the cytotoxicity call was “inactive”.
`C[C@H]1CN([C@@H](C)CO)C(=O)c2cccc(NC(=O)Nc3ccc4c(c3)OCO4)c2O[C@H]1CN(C)Cc1ccc(C(F)(F)F)cc1` was tested, and the cytotoxicity call was “inactive”.
With `COc1ccc2c3c([nH]c2c1)[C@H](CO)N(C[C@]13CCN(CC1)C(=O)Nc1c(noc1C)C)C(=O)Nc1ccc(cc1)F` the cytotoxicity call was “inactive”.
`COc1ccc(NC(=O)N(C)C[C@H]2Oc3c(NC(=O)Nc4ccc(C(F)(F)F)cc4)cccc3C(=O)N([C@@H](C)CO)C[C@H]2C)cc1` was tested, and the cytotoxicity call was “inactive”.
With `C[C@H](CO)N1C[C@H](C)[C@@H](CN(C)Cc2ccc(Oc3ccccc3)cc2)Oc2c(NC(=O)Nc3ccccc3)cccc2C1=O` the cytotoxicity call was “active”.
In the case of `C[C@H](CO)N1C[C@H](C)[C@@H](CN(C)S(=O)(=O)c2ccc(Cl)cc2)Oc2ccc(NC(=O)CCN3CCOCC3)cc2C1=O`, the cytotoxicity call is reported as “inactive”.
In the case of `COc1ccc(S(=O)(=O)Nc2ccc3c(c2)C(=O)N([C@H](C)CO)C[C@H](C)[C@H](CN(C)Cc2ccc(-c4ccccc4)cc2)O3)cc1`, the cytotoxicity call is reported as “inactive”.
With `CC1=Nc2ccccc2NC(C)(C)C1` the cytotoxicity call was “inactive”.
With `C[C@H](CO)N1C[C@H](C)[C@H](CN(C)C(=O)Nc2ccc(C(F)(F)F)cc2)Oc2ccc(NC(=O)CCC(F)(F)F)cc2CC1=O` the cytotoxicity call was “inactive”.
In the case of `CC=Cc1ccc2n(c1=O)C[C@H]1[C@H](CO)[C@@H](C(=O)NCCc3cn(C)cn3)N(C(=O)C3CC3)[C@@H]21`, the cytotoxicity call is reported as “inactive”.
With `CCCN(C)C[C@@H]1OCCCC[C@H](C)Oc2ccc(NC(=O)Nc3ccc(C(F)(F)F)cc3)cc2C(=O)N([C@@H](C)CO)C[C@@H]1C` the cytotoxicity call was “active”.
For `COc1cccc(NC(=O)N(C)C[C@@H]2OCc3ccccc3-c3c(n(C)c4ccccc34)C(=O)N([C@@H](C)CO)C[C@H]2C)c1`, the cytotoxicity call was “inactive”.
With `N[C@@H](CC(=O)O)c1cccc([N+](=O)[O-])c1` the cytotoxicity call was “inactive”.
For `C[C@@H]1CN([C@@H](C)CO)S(=O)(=O)c2ccc(-c3cccnc3)cc2O[C@H]1CN(C)CC1CCOCC1`, the cytotoxicity call was “inactive”.
In the case of `C[C@H]1CN([C@@H](C)CO)C(=O)c2cccc(NC(=O)Nc3ccc(C(F)(F)F)cc3)c2O[C@H]1CN(C)Cc1ccc(Cl)c(Cl)c1`, the cytotoxicity call is reported as “active”.
With `C[C@H]1CN([C@@H](C)CO)C(=O)c2cc(NC(=O)C3CC3)ccc2O[C@H]1CN(C)S(=O)(=O)c1ccc(Cl)cc1` the cytotoxicity call was “inactive”.
With `C[C@@H]1CN([C@@H](C)CO)C(=O)c2cccc(NC(=O)Nc3ccccc3)c2O[C@@H]1CN(C)Cc1ccc(Oc2ccccc2)cc1` the cytotoxicity call was “inactive”.
For `C[C@H](CO)N1C[C@H](C)[C@H](CN(C)C(=O)Nc2ccc(C(F)(F)F)cc2)Oc2c(NC(=O)Nc3ccc4c(c3)OCO4)cccc2C1=O`, the cytotoxicity call was “inactive”.
`NCc1ccc2nsnc2c1` was tested, and the cytotoxicity call was “inactive”.
`COc1ccc(C#Cc2ccc([C@H]3[C@@H](CO)N4CCCCN(S(=O)(=O)c5cn(C)cn5)C[C@@H]34)cc2)cc1` was tested, and the cytotoxicity call was “inactive”.
`C[C@H](CO)N1C[C@H](C)[C@@H](CN(C)Cc2ccc(Cl)c(Cl)c2)Oc2c(NC(=O)c3ccc(-c4nccs4)cc3)cccc2C1=O` was tested, and the cytotoxicity call was “inactive”.
For `Cc1noc(C)c1NC(=O)N(C)C[C@H]1OCCCC[C@@H](C)Oc2ccc(NS(=O)(=O)c3cccs3)cc2C(=O)N([C@H](C)CO)C[C@@H]1C`, the cytotoxicity call was “inactive”.
With `CC(C)NC(=O)N(C)C[C@@H]1Oc2ccc(NS(=O)(=O)c3ccc(Cl)cc3)cc2CC(=O)N([C@H](C)CO)C[C@@H]1C` the cytotoxicity call was “inactive”.
With `C[C@@H]1CCCCO[C@@H](CN(C)C(=O)c2ccccc2)[C@@H](C)CN([C@@H](C)CO)C(=O)c2cc(NC(=O)CCC(F)(F)F)ccc2O1` the cytotoxicity call was “inactive”.
In the case of `COC(=O)C=Cc1cc(OC)c(OC)c(OC)c1`, the cytotoxicity call is reported as “inactive”.
With `CC12CC3(C)CC(C)(C1)CC(C/N=C/c1ccc(O)cc1)(C2)C3` the cytotoxicity call was “inactive”.
With `Nc1ncnc2c1c(-c1ccc(Cl)cc1)nn2-c1cccc(-c2cnnn2Cc2cccc(-c3ccccc3)c2)c1` the cytotoxicity call was “active”.
